Source: PubChem
An excerpt weighted towards active compounds, which were near 18% of everything screened.
DT40 TDP1 CPT = growth inhibition of DT40 Tdp1-/-;hTDP1 cells with camptothecin (screen for TDP1 inhibitors); 420,000 tested, 12% active; Potency, µM (series often up to 46.2 µM), inactives show at the top dose activity change, negative = growth inhibition, hits mostly inhibitors; chicken DT40 Tdp1-/-;hTDP1 cells + 20 nM CPT, ATP luminescence, 48 h; note: potency is the fitted concentration of half-maximal effect; nearly all actives have a fitted effect of over 55% in size
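Cell growth measured by CellTiter-Glo luminescence after a minimum 48 h, 37 C compound exposure with 20 nM CPT in Tdp1-knockout DT40 cells stably expressing hTDP1, seeded 400/well; qHTS titration format.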
TDP1 cell noCPT = qHTS for Inhibitors of human tyrosyl-DNA phosphodiesterase 1 (TDP1): qHTS in cells in absence of CPT; DT40 Tdp1-/- hTDP1 cells, no CPT, ATP luminescence, 48 h; Potency, µM (top dose mostly 46.2 µM), for the others: top-dose activity change, negative = growth inhibition, usual class: inhibitors; 420,000 tested, 15% active; AID 686978, 2013; note: potency is the fitted concentration of half-maximal effect; nearly all actives have a fitted effect of over 55% in size
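Luminescent ATP content (CellTiter-Glo) served as the growth readout. Knockout chicken DT40 cells expressing human TDP1 were exposed to compounds without camptothecin for a minimum 48 hr at 37 °C.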
CtBP-E1A blk = CtBP/E1A binding inhibition | AlphaScreen GST-E1A/His-CtBP binding, 1536-well; stronger effect = lower value | activity change, % (test concentration not listed) | 340,000 tested, 0.49% active; in the data active = activity change below about -65%; inconclusive = mostly about -30% to -63%
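GST-E1A and His-tagged CtBP (125 nM each as 5X stock) were preincubated with pin-transferred compound for 2 h at 37 °C in the dark, then glutathione donor and nickel acceptor beads were added for 1 h before AlphaScreen reading.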
Six1-Eya2 inh = Six1/Eya2 interaction inhibition; Q15475+O00167; AlphaScreen GST-Six1/His-Eya2 binding, biochemical; stronger effect = lower value; activity change, % (no concentration beside the values); 360,000 tested, 0.56% active; in the data active = activity change below about -65%; inconclusive = mostly about -30% to -63%
Target sequence (O00167 whole entry, looked up): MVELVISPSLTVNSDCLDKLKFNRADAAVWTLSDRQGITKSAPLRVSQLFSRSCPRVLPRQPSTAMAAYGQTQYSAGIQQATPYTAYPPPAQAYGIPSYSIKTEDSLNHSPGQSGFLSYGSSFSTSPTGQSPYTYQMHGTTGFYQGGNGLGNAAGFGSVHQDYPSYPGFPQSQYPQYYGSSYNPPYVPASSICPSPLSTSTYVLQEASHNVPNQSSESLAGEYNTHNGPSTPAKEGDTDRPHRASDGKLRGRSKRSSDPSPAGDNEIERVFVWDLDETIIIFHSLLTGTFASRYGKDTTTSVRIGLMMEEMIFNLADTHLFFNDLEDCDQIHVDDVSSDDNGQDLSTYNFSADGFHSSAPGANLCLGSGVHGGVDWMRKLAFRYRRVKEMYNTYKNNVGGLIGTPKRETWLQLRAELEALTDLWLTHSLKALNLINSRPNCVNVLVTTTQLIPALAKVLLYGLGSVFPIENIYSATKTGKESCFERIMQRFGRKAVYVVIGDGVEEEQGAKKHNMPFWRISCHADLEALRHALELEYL
Target sequence (Q15475 whole entry, looked up): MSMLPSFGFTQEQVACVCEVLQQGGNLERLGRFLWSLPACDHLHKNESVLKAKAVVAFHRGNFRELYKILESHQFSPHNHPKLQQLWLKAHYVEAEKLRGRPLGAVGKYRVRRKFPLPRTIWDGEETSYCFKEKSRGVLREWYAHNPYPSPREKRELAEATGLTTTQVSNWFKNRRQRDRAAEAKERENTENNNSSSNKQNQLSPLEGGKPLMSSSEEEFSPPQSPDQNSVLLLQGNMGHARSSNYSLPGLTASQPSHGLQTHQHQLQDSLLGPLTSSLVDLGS
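AlphaScreen luminescence read after one hour at 37 °C in darkness. Pin-transferred compounds met GST-Six1 and His-Eya2 protein (5X stock 250 nM/500 nM) plus glutathione donor and Ni-chelate acceptor beads (5X, 50 ug/mL).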
TDP1 inh = blocks human tyrosyl-DNA phosphodiesterase 1 | Potency, µM (top dose mostly 130 µM), inactives show at the highest dose activity change, negative = inhibition, most hits filed as inhibitors | Q9NUW8 | AID 485290 | 350,000 tested, 0.28% active | recombinant TDP1, AlphaScreen DNA substrate cleavage; note: potency is the fitted concentration of half-maximal effect; nearly all actives have a fitted effect of over 40% in size
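Tdp1 1 nM final; 15 min RT w/ cpd; substrate 15 nM, 5 min; beads 10 ug/ml, 10 min; AlphaScreen read. Neg ctrl: no enzyme.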
IL1B secr inh = inflammasome signaling inhibition, IL-1 beta readout; THP-1 LPS/ATP IL-1B secretion, AlphaLISA, 16 h; stronger effect = lower value; activity change, % at 57.5 µM; 360,000 tested, 4.7% active; AID 743279; in the data active = activity change below about -50%; inconclusive = mostly about -30% to -49%
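THP-1 cells pretreated 1 hr with compounds (up to 57.5 uM final), then stimulated with LPS (250 ng/mL final) plus ATP (1.25 mM final); secreted IL-1B measured by AlphaLISA after 16 hr, decreased signal indicating inhibition.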
* hit, by the source's call; ? = inconclusive; . = no result given. Unless noted, calls come from the whole dose curve; as a rule, active = well fitted curve in the direction sought with a large enough effect; inconclusive = small, poorly fitted or top-dose-only effect, or another doubt; inactive = no such curve, though single readings can be large; an effect the other way counts as inactive or inconclusive. % is set by controls: 0 for no effect and ±100 for the full control effect.

SMILES	DT40 TDP1 CPT	TDP1 cell noCPT	CtBP-E1A blk	Six1-Eya2 inh	TDP1 inh	IL1B secr inh
Cc1ccccc1C(=O)Nc1nnc(-c2ccc(F)cc2)o1	6.5µM*	5.8µM*	-14	-23	8%	69
COc1ccc(C(=O)Nc2cnn(Cc3c(F)cccc3Cl)c2)cc1OC	?	-25%	-8	0	.	69
O=C(Nc1nc2ccccc2[nH]1)c1cccc([N+](=O)[O-])c1	-3%	?	-12	-1	0%	-4
COc1ccc2[nH]c3c(c2c1)CCN1C(=O)N([C@@H](C)C(=O)NC2CCN(Cc4ccccc4)CC2)C(=O)[C@]31C	16µM*	16µM*	-15	-20	.	-22
CN(c1ccccc1)c1nc(N)c([N+](=O)[O-])c(Nc2ccc(F)cc2)n1	1%	-6%	.	-11	.	15
COc1ccc(NC(=O)CSc2nc3ccccc3c(=O)n2CCC(=O)N2CCCCC2)cc1	?	?	-10	0	10%	-25
Cc1c(CC(=O)NCCc2ccccc2)c(=O)oc2c(C)c3occ(C(C)(C)C)c3cc12	16µM*	18µM*	.	.	-2%	.
COc1ccccc1C1C2CCCCC2(O)CCN1CC(=O)Nc1ccccc1 (configuration not stated)	?	?	4	-2	-2%	28
CC(=O)OC1C(OC(C)=O)C2C(C)CC3OC(=O)C(C)C3CC2(C)C1OC(C)=O (configuration not stated)	2%	-19%	-14	1	.	12
O=C(Nc1nnc(-c2ccco2)o1)c1ccc([N+](=O)[O-])s1	8.2µM*	9.2µM*	-22	-18	8%	1
Cc1c(NC(=S)NC(=O)c2ccc(-c3ccc(Cl)cc3)o2)cccc1C(=O)O	3%	5%	2	0	0%	26
CCOC(=O)CN(C(=O)CSc1nnc(Cc2ccccc2)n1-c1ccc(C)cc1)c1ccccc1	?	?	2	-8	8%	-10
Fc1cccc(-c2cc3nc4c(c(N5CCC6(CC5)OCCO6)n3n2)CCCC4)c1	21µM*	23µM*	5	-1	3%	-70*
CCCc1cc(=O)oc2c3c(cc(OCC(=O)NCc4ccccn4)c12)OC(C)(C)CC3	23µM*	?	-3	-7	.	?
C=CCn1c(SCC(=O)NCCc2ccccc2)nnc1C(C)NC(=O)c1cccs1 (configuration not stated)	-6%	2%	4	0	-2%	0
Cc1ccc(NC(=O)NCC2CCN(Cc3cccc(Cl)c3)CC2)c(Cl)c1	?	-30%	1	-6	2%	-51*
COc1ccc(N2CCN(C(=O)CCNS(=O)(=O)c3cc(Br)cnc3N)CC2)cc1	-27%	?	.	-9	6%	-3
COc1ccc(CNC(=O)c2cnc3sc(N4CCCC4)nn3c2=O)c(OC)c1	-3%	-17%	.	.	6%	.
Cc1ccc(-c2nnn(CC(=O)N3CCC(C)CC3)n2)o1	-10%	-2%	4	5	4%	-30
COc1ccc(C(=O)Cn2c(Cl)nc3c2c(=O)n(C)c(=O)n3C)cc1	?	21µM*	0	11	0%	38
